# Only some compounds are listed: those with a hit (about 6.4% of all), similar ones and a draw of the others.
# VP16 counter: VP16 counterscreen qHTS for inhibitors of ROR gamma transcriptional activity. actives 3.5% (n = 310,000). AID 2546, 2010. Drosophila S2 Gal4-VP16 UAS-luciferase, luminescence, 20 h. Potency, µM (series often up to 53.6 µM), hits mostly inhibitors;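 note: Gal4-VP16 expression switched on by copper sulfate through the metallothionein promoter; nearly all actives have a fitted effect of over 50% in size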
# KinaseGlo FLuc: Counterscreen for Luciferase (Kinase-Glo TM) Inhibition. Luciferin 4-monooxygenase (Photuris pensylvanica), Q27757. Kinase-Glo luciferase, ATP luminescence, 8 min. Potency, µM (doses to about 38.3 µM), hits mostly inhibitors. actives 0.28% (n = 200,000); note: nearly all actives have a fitted effect of over 60% in size
#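 Recombinant Kinase-Glo luciferase, 10 uM ATP (linear range), luciferin; imidazole pH 7.2 / KCl / MgCl2 / Tween / BSA buffer; 8 min RT; luminescence.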
# RORg inh: qHTS for inhibitors of ROR gamma transcriptional activity; Drosophila S2 Gal4-RORgamma UAS-luciferase reporter, 20 h; Potency, µM (titrated, usually from 53.6 µM), actives largely listed as inhibitors; actives 5.4% (n = 310,000); note: nearly all actives have a fitted effect of over 60% in size
# Target sequence (P51450 whole entry, looked up, the tested form may be a part): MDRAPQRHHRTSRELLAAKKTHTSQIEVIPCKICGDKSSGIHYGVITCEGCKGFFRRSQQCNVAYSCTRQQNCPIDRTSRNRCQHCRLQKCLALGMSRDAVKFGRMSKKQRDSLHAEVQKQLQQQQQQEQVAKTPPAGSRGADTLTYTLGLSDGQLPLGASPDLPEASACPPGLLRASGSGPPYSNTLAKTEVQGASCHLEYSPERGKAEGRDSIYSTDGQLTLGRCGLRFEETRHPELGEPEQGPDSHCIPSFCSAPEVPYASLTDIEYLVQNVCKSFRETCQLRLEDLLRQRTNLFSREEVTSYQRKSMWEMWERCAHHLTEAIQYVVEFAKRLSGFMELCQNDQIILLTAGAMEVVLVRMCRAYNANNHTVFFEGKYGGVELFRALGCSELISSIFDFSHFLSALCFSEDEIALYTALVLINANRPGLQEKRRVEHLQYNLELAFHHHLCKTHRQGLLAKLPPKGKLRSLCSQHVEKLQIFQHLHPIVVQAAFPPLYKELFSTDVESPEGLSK
#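 Drosophila S2 cells stably expressing Gal4-DBD/mouse RORγ fusion under metallothionein promoter plus UAS-luciferase; compound 1 h, then 700 uM CuSO4 induction for 20 h at ambient temperature; inhibition read as reduced luminescence.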
# Hits are given with their value; i = inactive; ? = inconclusive; nt = no result shown; [ ] = another dose, or the depositor's remark. Calls come from the whole dose curve; as a rule, active = well fitted curve in the direction sought with a large enough effect; inconclusive = small, poorly fitted or top-dose-only effect, or another doubt; inactive = no such curve, though single readings can be large; an effect the other way counts as inactive or inconclusive.
SMILES,VP16 counter,KinaseGlo FLuc,RORg inh
CC(C)C[C@@H](CC(=O)N[C@@H](CCC(=O)O)CC(=O)O)NC(=O)[C@@H]1CCCC[C@H]1NC(=O)C[C@@H](NC(=O)C[C@H](CO)NC(=O)[C@@H]1CNCC[C@H]1N)C(C)C,i,i,i
CCOc1ccc(C(=O)N2CCC3(CC2)NCCc2[nH]cnc23)cc1,i,nt,?
O=c1c2ccccc2[nH]c(=S)n1C1CCCCC1,2.8µM,i,0.89µM
O=C(NCC1CC1)C1(S(=O)(=O)c2ccccc2)CC=CC1,i,nt,i
COc1cc(NC(=O)c2cccc(Cl)c2)ccc1NC(=O)c1cccs1,i,i,?
O=C(NC(=S)NCc1ccccc1)c1ccccc1[N+](=O)[O-],15.8µM,i,7.94µM
COc1ccc(-c2ocnc2C(=O)N2CCN(C(c3ccccc3)c3ccccc3)CC2)cc1,i,i,?
CCCC[C@@H]1CCCO[C@@](C(=O)NCc2ccccc2)(C(F)(F)F)C1,i,nt,i
CC1(C)C(c2ccco2)=[N+]([O-])C2(CCCCC2=O)N1O (centres undefined),i,i,i
O=C(c1ccc2c(c1)C(=O)N(CCCO)C2=O)c1ccc2c(c1)C(=O)N(CCCO)C2=O,i,i,i
CCOc1ccc(/C=C/C2=CC(C)(C)NC(=S)N2)cc1,2.2µM,i,0.71µM
CC(C)(C)NC(=O)CSc1nc2cccnc2n1C1CCCCC1,i,nt,i
CCOc1ccc(NC(=S)NC(=O)/C=C/c2ccco2)cc1,5.62µM,nt,3.98µM
COc1cc2nc(=S)n3[nH]c(CCn4c(C)nc5ccccc54)nc3c2cc1OC,i,i,?
Cc1ccc(NC(=O)NCc2ccccn2)c(C)c1,i,nt,i
Cc1ccc2cccc(Oc3nnnn3-c3ccccc3)c2n1,i,i,?
CC[C@@H]1Cn2c(c3nc(-c4cc(Cl)cc(Cl)c4Cl)nc-3n(C)c2=O)N1,?,i,8.9µM
O=C(N/N=C/c1[nH]c2ccccc2c1Cl)c1cccc(Br)c1,7.9µM,nt,3.2µM
CCOC(=O)c1sc(NC(=O)CN2CCN(c3ccccc3)CC2)nc1C,i,nt,i
CCOc1ccc(CN(C)C(=O)c2ccc(NC(=O)CC3SC(N4CCCC4)=NC3=O)cc2)cc1 (centres undefined),i,nt,i
O=C(Nc1ccc(F)cc1)c1cc2ccccc2o1,i,nt,?
O=C(N/N=C/C=C/c1ccc2c(c1)OCO2)c1ccc([N+](=O)[O-])cc1,10µM,i,2µM
C=C1CCC2[C@](C)(CO)C(O)CC[C@]2(C)C1C/C=C1/C(=O)OCC1O (some centres undefined),i,i,13µM
COCCCNC(=S)Nc1cc2oc3ccccc3c2cc1OC,7.1µM,nt,5.6µM
C=CCc1cccc(/C=N/NC(=O)CCC(=O)Nc2ccc(C)cc2)c1O,?,i,1.6µM
SMILES,VP16 counter,KinaseGlo FLuc,RORg inh
Oc1cccc2c(NC(=S)Nc3ccc(SC(F)F)cc3)cccc12,7.9µM,i,6.3µM
O=C1C2CCCN2C(c2ccccc2)N1c1cccc(Cl)c1 (centres undefined),i,i,i
Cc1ccc(C2CC(=O)Oc3cc(C)c(Cl)cc32)cc1 (centres undefined),i,i,i
COc1ccc(NS(=O)(=O)c2cccc(C(=O)N/N=C/c3ccc4c(c3)OCCO4)c2)cc1,i,i,i
CC(=O)Nc1ccc(NC(=S)NC(=O)/C=C/c2ccco2)cc1,i,nt,i
COc1ccc(C(=O)CC(=O)C(=O)Nc2cc(OC)ccc2OC)cc1,i,nt,?
CCOc1cc(NC(=S)NCCOC)c(OCC)cc1NC(=O)c1cccs1,?,i,14µM
O=C(N/N=C/c1c(O)n(-c2ccccc2Cl)c(=O)c2ccccc12)C1COc2ccccc2O1 (centres undefined),2.8µM,i,4µM
COc1ccc2ccccc2c1/C=N/NC(=O)c1ccccc1F,i,nt,i
COc1ccc(OC)c(NC(=O)CCC(=O)Oc2ccc(C)cc2)c1,i,nt,i
Cn1c(NC(=O)c2cccc(Cn3cc(Cl)cn3)c2)nc2ccccc21,2.8µM,i,1.8µM
COc1cccc(N2C(=NC(=O)CCc3ccccc3)SC3CS(=O)(=O)CC32)c1 (centres undefined),i,nt,i
COc1cccc2cc(C(=O)C3=C(O)C(=O)N(CCN4CCOCC4)C3c3ccc(C)o3)oc12 (centres undefined),i,nt,i
COc1ccc(-c2csc(NC(=S)NC(=O)c3ccc4ccccc4c3)n2)cc1OC,?,nt,2µM
O=C(Nc1ccccc1C(=O)N/N=C/c1ccco1)c1ccccc1,?,?,7.9µM
Cc1cc(C)nc(-n2nc(C)cc2NC(=O)CN2CCc3ccccc3C2)n1,2.82µM,i,0.794µM
CCC(C(=O)Nc1ccc(C(=O)O)cc1NC(=O)C(CC)c1ccccc1)c1ccccc1 (centres undefined),i,nt,i
O=C(NCc1ccc(F)cc1)Nc1ccccc1,i,nt,i
S=c1[nH]nc(-c2ccccc2)n1/N=C/c1cccc(Cl)c1,4.47µM,nt,5.62µM
CCc1c(C)nc2ncnn2c1NCCc1ccccc1,?,i,?
Cc1nn(C)c(NC(=O)c2ccccc2Cl)c1Br,i,nt,i
O=C(NC1CCC(O)CC1)c1cccc2cccnc12 (centres undefined),i,nt,i
COc1ccc(NS(=O)(=O)c2cccc(NC(=O)c3ccc(Cl)nc3)c2)cc1,2.82µM,i,?
CCCCN(C(=O)c1ccc(Cl)c(S(=O)(=O)N2CCOCC2)c1)c1c(N)n(CCC)c(=O)[nH]c1=O,i,nt,i
CCOc1ccc(N=Nc2c(=O)[nH]n3c(C)cc(C)nc23)cc1,i,i,?
SMILES,VP16 counter,KinaseGlo FLuc,RORg inh
O=C1CCC(C(=O)Nc2cccc(S(=O)(=O)N3CCOCC3)c2)N1 (centres undefined),i,i,i
NS(=O)(=O)C#Cc1ccccc1,?,nt,5.62µM
Cc1nc2ccccc2n1/N=C/c1ccc([N+](=O)[O-])s1,6.3µM,i,i
Cc1nc2ccccc2c2c1C(=O)NC2=O,i,nt,i
CCCCC(=O)NNC(=S)NC(=O)CCC,?,i,10µM
COc1cc(NC(=O)C2CCCN2S(=O)(=O)c2ccc3c(c2)CC(C)N3C(C)=O)cc(OC)c1 (centres undefined),i,nt,i
CC(C)c1nc(=S)n(-c2ccccc2)[nH]1,?,i,5.62µM
O=C1CN2NC(=S)N(c3ccccc3)C2=CN1c1ccc(Cl)cc1,i,i,i
CC1(C)[C@@H]2CC[C@@](C)(C2)[C@H]1OC(=O)c1ccccc1C(=O)O,nt,i[7.66 µM],nt
COc1ccccc1N1C(=O)c2ccc(C(=O)Nc3ccc(F)cc3)cc2C1=O,16µM,nt,i
NC(=S)N/N=C1\CCOc2ccc(F)cc21,22.4µM,nt,5.01µM
Nc1nc(CN2CCN(c3ccccc3F)CC2)nc(Nc2ccc3c(c2)OCCO3)n1,i,i,i
CC(C)CC1Nc2ccc(C(=O)NCCCN3CCCCC3C)cc2NC1=O (centres undefined),i,nt,i
CC1CCCN(C(=S)Nc2ccc(F)cc2)C1 (centres undefined),i[10 µM],i,8.9µM
COC(=O)C/C=C\[C@@H](C)[C@@H](/C=N\O[C@@H](C)CN1CCCc2nc(C)c(C)cc21)OC,i[10 µM],nt,i[10 µM]
CC(C)(C)OC(=O)NN=C(c1ccc(O)cc1)c1ccc(O)cc1,i,nt,i
CC(C)=CCC/C(C)=C/Cc1c(O)ccc(C(=O)/C=C/c2ccc(O)cc2)c1O,?,i,i
CN(C)CCP(=O)(c1ccccc1)c1ccccc1,i[10 µM],i,i
O=C(O)c1ccc(NS(=O)(=O)c2cccc3ccccc23)cc1,nt,i,nt
COc1ccc(OCC(=O)NNc2c3ccccc3nc3ccccc23)cc1,7.1µM,i,0.35µM
CC(C)(C)OC(=O)NC1CC2CCCC(C1)N2Cc1ccccc1 (centres undefined),i,nt,i
C[C@@H]1C(=O)N(S(=O)(=O)c2ccccc2[N+](=O)[O-])[C@H]1c1ccc(-c2ccccc2)cc1,i,nt,i
CC(=O)CC(=O)Nc1ncccn1,i,i,i
CC(C)n1c(Nn2cnnc2)nc2ccccc21,i,i,i

# Screening results as filed in PubChem.
